# Screening data (PubChem BioAssay)
# Rin1 Abl inh – inhibitors of human Rin1-Abl protein interaction; hit rate 0.4% among 360,000; inhibition, % at 7.35 µM; P00519+Q13671; TR-FRET Rin1/Abl binding, biochemical; in the data active = inhibition above about 5%, passing the limit was not always enough
# GC-B act – GC-B (human) receptor activation. activation, % at 10 µM. hit rate 0.11% among 370,000. HEK293-GC-B cells, CNP EC30, cGMP TR-FRET; 0% at EC30 CNP, 100% saturating CNP. P20594;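 active = activation at 10 µM reaching about 35% in either raw or pattern-adjusted values, limit read from the data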
# CaV13 ICDI inh – Primary screen for inhibitors of IQ motif and Ca2+-dependent inactivation inhibitor domain binding in CACNA1D, Förster resonance energy transfer in living cells, …; HEK cells, CFP/YFP FRET ICDI-IQ, plate reader, 10 min; percent FRET-ratio fall versus neutral wells; inhibition, % at 12.3 µM; hit rate 0.098% among 340,000; AID 743397;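 active = mean replicate inhibition of at least 30% and at least 1% of replicates passing that level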;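 also: 0% = median of the neutral control wells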
# GC-A act – GC-A (human) enzyme activation. P16066. HEK293 GC-A cells, cGMP TR-FRET, EC30 ANP; 0% at EC30 ANP, 100% saturating ANP. activation, % at 10 µM. hit rate 0.14% among 370,000. AID 1671463; in the data active = activation above about 40%
# Rin1-Abl confirm – confirmation of inhibitors of human Rin1-Abl interaction; inhibition, % at 7.35 µM; TR-FRET Rin1-Abl binding, purified proteins; hit rate 49% among 1,300; shares compounds with Rin1 Abl inh
# GFP quench-1 – counter-screen for Rin1-Abl inhibitors: GFP fluorescence quenchers | shares compounds with Rin1 Abl inh | inhibitors/quenchers counterscreen | inhibition, % at 6.75 µM | hit rate 8.5% among 1,300 | AID 602125;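 also: ABL1-eGFP fusion protein alone without its partner RIN1-SBP; 0% = protein with vehicle and 100% = wells lacking protein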
# GFP quench DR – GFP fluorescence interference dose response; GFP fluorescence interference/quenching counterscreen; AID 602182; IC50, µM; 230 tested, under 10 active; shares compounds with Rin1 Abl inh; call rule not given here;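 also: ABL1-eGFP fusion protein alone without its RIN1 binding partner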
# GFP quench-2 – quenches GFP fluorescence in Rin1-Abl counterscreen; shares compounds with Rin1 Abl inh; 25 tested, under 10 active; IC50, µM; GFP fluorescence quenching counterscreen, biochemical; call rule not given here
# * marks the source's active call; other numbers are inactive results; / = no result shown; ! = a repeat was not active. A selection: hits, their analogues and other compounds. The true share with any hit is near 0.67%. Rule as the data show it, unless noted: active = inhibition above about 6.5%; inactive = the rest.
SMILES,Rin1 Abl inh,GC-B act,CaV13 ICDI inh,GC-A act,Rin1-Abl confirm,GFP quench-1,others
C[C@H]1CCCN1c1ccc2c(c1)O[C@H]1CCN(C1)S2(=O)=O,/,10,/,0,/,/,
CC1CCN(C(=O)c2[nH]cnc2C(=O)NC2CCN(C(=O)OC(C)(C)C)CC2)CC1,10*,-9,-6,-1,4,-1,
COc1ccc(CN2C3=N[C@H](c4ccccc4)CC(=O)N3/C(=C\c3ccccc3)C2c2ccco2)c(OC)c1 (stereo partly drawn),/,-21,/,-26,/,/,
CN(C(=O)CCc1nnc(-c2ccc(-c3ccccc3)cc2)o1)C1CCOCC1,8.8*,-2,-6,3,0,2,
O=C(NCC(c1ccccc1)c1ccccc1)[C@H](Cc1ccccc1)NC1(C(=O)NC2CCCCC2)CCC1,/,-10,/,-9,/,/,
C=CC[C@]1(O)C(=O)N(c2ccccc2)c2ccccc21,/,3,/,0,/,/,
O=C(c1ccncc1)N1CCN(C2CCCCC2)CC1,10*,1,-7,0,1,-1,
CCOC(=O)C1=C(C)NC(=S)N(C(C)=O)C1c1ccc(OC)c(OC)c1 (stereo not drawn),-1,-9,-5,-10,/,/,
CN(CC(=O)Nc1cccc(F)c1)C(=O)c1ccc(OCc2ccccc2)cc1,12*,3,-3,5,-3,-2,
CCN1C(=O)c2ccc(-c3nc4ccccc4c(=O)o3)cc2C1=O,-2,3,-5,24,/,/,
Cn1c(=O)c2c(nc(-n3ccnc3)n2Cc2ccc(Cl)cc2Cl)n(C)c1=O,72*,3,/,9,68*,0,GFP quench DR=>68;GFP quench-2=>68
Cc1ccc(CNC(=O)O[C@H]2CC[C@@]34CCCN3C(=O)CCC[C@H]4[C@H]2C)o1,/,-6,/,0,/,/,
CCOC(=O)[C@@]12CCCC=C1N(CCc1ccc(Cl)cc1)C(=O)[C@H]2CC(=O)NCc1ccc(OC)c(OC)c1,/,2,/,4,/,/,
O=C1Nc2ccccc2Nc2ccccc21,-1,-12,-10,-3,/,/,
O=C(NCCO)[C@H](Cc1ccccc1)NC1(C(=O)NCCN2CCOCC2)CCCCC1,/,-1,/,0,/,/,
COC(=O)c1ccc(CSc2nnc(-c3ccccc3)n2C)o1,23*,0,4,1,32*,0,GFP quench DR=>68
CN(C)c1ccc(-c2[nH][nH]c(=O)c2NC(=O)c2ccc3ccccc3n2)cc1,36*,-4,-6,-5,10*,3,
CCc1nc(SCC(=O)NCCc2ccc(OC)c(OC)c2)c2c(=O)n(C)c(=O)n(C)c2n1,10*,-1,-6,0,16*,1,
COc1ccc(CNC(=O)c2sc(=O)n(Cc3ccc(-c4ccccc4)cc3)c2C)cc1OC,0,-11,-7,7,/,/,
COc1cc(/C=C2\C(=O)N(c3ccc(S(N)(=O)=O)cc3)N=C2C)ccc1OC(=O)c1ccco1,10*,5,2,18,-1,0,
CC(=O)c1cc(-c2ccc3[nH]ccc3c2)c(=O)n2c1CCC2,/,-7,/,0,/,/,
Cc1cccc(C)c1NC(=O)CCCCCC1NC(=O)NC1C (stereo not drawn),82*,0,2,3,91*,0,GFP quench DR=>68
C[C@H]1[C@@H](OC(=O)Nc2ccccc2F)CC[C@@]23CCCN2C(=O)CCC[C@@H]13,/,-2,/,-3,/,/,
COc1ccc(OC)c(NC(=O)COc2ccc(S(=O)(=O)NC(C)C)cc2)c1,7.4*,-5,/,-3,-1,0,
Cc1ccc(-c2cc(-c3nnc(SCC(=O)NC4CCCCC4)n3N)[nH]n2)cc1,/,-7,/,-1,/,/,
SMILES,Rin1 Abl inh,GC-B act,CaV13 ICDI inh,GC-A act,Rin1-Abl confirm,GFP quench-1,others
OC[C@@H]1CN(Cc2ccc(-c3ccccc3)cc2)C[C@H](n2cnc3c(NCc4ccc(F)cc4)ncnc32)O1,1,-7,-12,-9,/,/,
O=C(Cc1ccc(NC2=NC3CS(=O)(=O)CC3S2)cc1)NCc1ccc(Cl)cc1 (stereo not drawn),0,-5,-7,-1,/,/,
O=C(NCc1ccccc1Cl)c1cccc2c1C(=O)c1ccc(-c3ccc(OC(F)(F)F)cc3)cc1S2(=O)=O,4,/,/,/,/,/,
O=C(N/N=C/c1cccnc1)c1cc(O)c(O)c(O)c1,62*,0,-4,-5,74*,21*,
Cc1ccc(C)c2[nH]c(=O)c(C(c3nnnn3Cc3ccco3)N3CCc4ccccc4C3)cc12 (stereo not drawn),6.2*,6,-5,3,0,2,
CCN(CC)Cc1oc(CO)cc(=O)c1O,26*,1,-2,3,11*,2,
N#Cc1ccc(NC(=O)Nc2cccc(C#N)c2)cc1,8.0*,-2,-3,-1,-1,-3,
CCOc1ccc(-n2c(SCC(=O)Nc3cccc4ccccc34)nnc2-c2ccco2)cc1,/,-2,/,0,/,/,
CC(NCc1ccco1)C(=O)N1CCCC1 (stereo not drawn),/,-9,/,1,/,/,
CC(C)NC(=O)CC1C(=O)NCCN1CC(c1ccccc1)c1ccccc1 (stereo not drawn),8.7*,-6,2,-10,1,-1,
COc1ccccc1C(=O)Nc1ccc(C(=O)N2CCCC2)cc1,7,-4,-7,-1,/,/,
Cc1ccc(C(=O)NC(C)c2ccc(-n3ccnc3)cc2)cc1S(=O)(=O)N1CCOCC1 (stereo not drawn),11*,-1,-6,-1,16*,0,
COC(=O)c1cnn(-c2ccc(F)cc2F)c1/C=N/NC(=S)Nc1ccccc1,/,-5,/,-11,/,/,
O=C(Nc1nc2ccccc2s1)c1cccc(N2C(=O)CCC2=O)c1,1,0,/,44*,/,/,
COc1ccc(C(CCOC(=O)Oc2ccccc2)c2cc(OC)cc(OC)c2)cc1 (stereo not drawn),/,2,/,-2,/,/,
CC(=O)c1ccc(OCc2cc(C(=O)N3CCC[C@H]3CO)no2)cc1,11*,1,-5,1,10*,-1,
Cc1cc2cc(CNC(=S)Nc3ccc(OC(F)(F)F)cc3)ccc2[nH]1,6.1*,7,-5,1,2,0,
